Bioassay records (PubChem)
PP1 inh – blocks human PP1-alpha phosphatase, a PP5 counter-screen; purified PP1alpha, OMFP fluorescence; inhibition, % at 6.7 µM; 320,000 compounds, 0.9% hits; AID 2235;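 active = inhibition above the mean inhibition of all tested compounds plus 3 SD, computed separately for each screening campaign, cut at about 15% in these data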
Target sequence (P62136 whole entry, looked up): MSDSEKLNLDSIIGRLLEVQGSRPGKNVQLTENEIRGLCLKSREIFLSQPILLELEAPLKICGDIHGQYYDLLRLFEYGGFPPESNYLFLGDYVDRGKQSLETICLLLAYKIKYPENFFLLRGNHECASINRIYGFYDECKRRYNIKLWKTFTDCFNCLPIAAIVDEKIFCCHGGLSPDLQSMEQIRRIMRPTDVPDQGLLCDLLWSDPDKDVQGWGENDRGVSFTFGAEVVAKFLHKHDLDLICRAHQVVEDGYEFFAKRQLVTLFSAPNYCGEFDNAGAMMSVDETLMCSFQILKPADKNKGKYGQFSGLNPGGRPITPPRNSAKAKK
PP5 primary – inhibitors of human protein phosphatase 5 (PP5); P53041; purified PP5c, OMFP substrate fluorescence; inhibition, % at 6.7 µM; 320,000 compounds, 0.18% hits; AID 1987;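 active = inhibition above the campaign's mean inhibition across all tested compounds plus 3 SD, cut at about 9.5% in these data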;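 note: 0% = DMSO only and 100% = 100 µM cantharidin control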
PREPL inh – inhibitors of human prolyl oligopeptidase-like enzyme PREPL. Q4J6C6. recombinant PREPL, fluorescence polarization activity-based probe. inhibition, % at 5.96 µM. 320,000 compounds, 0.68% hits; in the data active = inhibition above about 43%;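 note: 0% = enzyme with DMSO and 100% = wells lacking enzyme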
NadD block – NadD (S. aureus) enzyme inhibition | purified NadD enzyme, colorimetric absorbance read-out | inhibition, % at 20 µM | 360,000 compounds, 0.78% hits | AID 602399; in the data active = inhibition above about 26%
Rpn11 inh – blocks the human proteasome subunit Rpn11; O00487; inhibition, % at 20 µM; AID 588493; human 26S proteasome, Ub4-pepOG fluorescence polarization; 20S core pre-blocked with epoxomicin; 360,000 compounds, 0.59% hits;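 active = inhibition at 20 µM, scaled to each plate's controls, above about 33%, limit read from the data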
Target sequence (O00487 whole entry, looked up): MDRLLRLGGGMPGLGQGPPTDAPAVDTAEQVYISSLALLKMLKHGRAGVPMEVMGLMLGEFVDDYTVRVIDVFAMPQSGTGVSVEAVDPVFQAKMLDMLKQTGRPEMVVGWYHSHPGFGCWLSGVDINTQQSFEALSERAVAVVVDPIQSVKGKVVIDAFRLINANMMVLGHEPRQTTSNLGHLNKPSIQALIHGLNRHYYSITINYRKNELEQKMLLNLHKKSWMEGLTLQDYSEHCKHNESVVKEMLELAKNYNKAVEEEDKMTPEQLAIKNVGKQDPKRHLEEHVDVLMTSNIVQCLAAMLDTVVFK
NadD inh conf – NadD (S. aureus) inhibition, single concentration confirmation | shares compounds with NadD block | purified S. aureus NadD, colorimetric enzyme assay | inhibition, % at 20 µM | 2,000 compounds, 13% hits; in the data active = inhibition mostly above about 42%, no sharp cut-off; inactive = mostly below about 42%
Starred values were filed as active, the others as inactive; x = no result given; ! = a repeat was not active. This is a sample that favours compounds with a hit; in the whole collection about 2.4% have one here.

SMILES | PP1 inh | PP5 primary | PREPL inh | NadD block | Rpn11 inh | NadD inh conf
CCCCC[n+]1cccc2c3ccccc3ccc21 | -5.4 | -1.0 | 8.1 | 23.0 | -3.2 | x
CSc1ncccc1C(=O)OCc1cccc([N+](=O)[O-])c1 | -1.0 | 2.5 | 7.2 | -1.2 | 5.1 | x
COc1ccccc1/C=N/Nc1cc(C)nc(N2CCOCC2)n1 | -4.5 | 0.2 | 5.2 | -1.5 | 2.7 | x
COc1cc(NCc2ccccc2O)c2ncccc2c1 | x | x | x | -4.9 | -3.9 | x
CN(C)CCN1CCN(C2CN(C3CCCC3)S(=O)(=O)C2)CC1 (stereo not drawn) | x | x | x | -3.4 | 2.7 | x
O=C1NN(c2ccccc2)C(=O)C1=Cc1ccccc1O | x | x | x | -0.6 | -1.8 | x
COc1cc2[nH]c3c(Cl)ncnc3c2cc1OC | 0.4 | 2.7 | 4.1 | -3.7 | -9.2 | x
CCOC(=O)c1c(NC(=O)CSc2nnc(-c3c[nH]c4ccccc34)n2C)sc2c1CCCC2 | 1.1 | 1.8 | 3.2 | 33.0* | 4.2 | 24.6
COC(=O)CCCC1=CC2=CC(=O)C(C)(OC(=O)c3cccs3)C(=O)C2=CN1Cc1ccccc1 (stereo not drawn) | 8.5 | 2.5 | 17.2 | 8.3 | 0.5 | x
Cc1cc2nc(-c3ccco3)c(Cc3ccccc3C(F)(F)F)n2c(C)c1Br | x | x | x | 41.5* | x | 28.1
O=C(c1ccc(Cl)c(S(=O)(=O)N2CCCCCC2)c1)N1CCN(c2ccccc2O)CC1 | 4.8 | 0.9 | 10.9 | 5.2 | -1.8 | x
CC(C)C[C@@H](CNC(=O)OC(C)(C)C)NC(=O)c1nc[nH]c1C(=O)N[C@@H](CC(C)C)C(=O)CNC[C@H](CC(C)C)NC(=O)c1nc[nH]c1C(=O)N[C@@H](Cc1c[nH]c2ccccc12)C(=O)OC(C)(C)C | x | x | 17.9 | 30.2* | 1.9 | 5.3
O=C(NCc1cccnc1)Nc1ccc(Cl)cc1 | -3.9 | 3.2 | -7.4 | -4.9 | -1.2 | x
O=C(NC(NC(=S)Nc1ccccc1)C(Cl)(Cl)Cl)c1cccc(Cl)c1 (stereo not drawn) | 5.0 | 3.3 | 2.0 | 0.6 | -9.5 | x
NC(=O)CC(NC(=O)c1ccccc1)c1ccc(NCc2ccc(F)cc2)c([N+](=O)[O-])c1 (stereo not drawn) | 3.0 | 2.2 | 3.9 | 1.9 | 21.7 | x
CC(=O)NC(c1ccccc1)c1nc(-c2cccc(CO)c2)cs1 (stereo not drawn) | x | x | x | -0.2 | -5.0 | x
Cc1cc(C)cc(NC(=O)Cn2c(=O)oc3cc(S(=O)(=O)N4CC(C)CC(C)C4)ccc32)c1 (stereo not drawn) | 5.2 | 6.2 | 0.7 | 35.6* | 0.6 | 3.1
CCOC(=O)N1CCN(S(=O)(=O)c2ccc(C(=O)Nc3nnc(C)o3)cc2)CC1 | 7.4 | 0.7 | -7.2 | 6.4 | 4.9 | x
COc1cccc(NC(=O)CCNC(=O)Cn2ccc3ccccc3c2=O)c1 | -0.8 | 1.5 | -2.5 | -1.8 | 0.4 | x
COc1ccc(/C=C/C(=O)c2nc3ccccc3n2CC(=O)c2ccc(OC)cc2)cc1 | 8.7 | 3.3 | -23.3 | 30.0* | 7.0 | 25.4
CCC(C)n1c(NC(=O)c2ccccc2)c(C#N)c2nc3ccccc3nc21 (stereo not drawn) | 5.2 | 5.6 | 0.9 | 40.8* | x | 30.9
COCCn1c(C)cc(C2=NNC(=NC(C)(C)C)SC2)c1C | 3.5 | -2.1 | -1.5 | 4.3 | 8.7 | x
Cc1ccc(NC2=C(N3CCCCC3)C(=O)c3ccccc3C2=O)cc1 | 5.0 | 8.9 | 15.9 | -3.8 | 9.8 | x
Cc1cc(NC(=O)CSc2nc3c(sc4ccccc43)c(=O)n2CCc2ccccc2)n[nH]1 | 2.4 | -0.8 | -16.9 | 33.9* | 3.8 | 2.2
Nc1nonc1-n1nnc(C(=O)N/N=C/c2ccc(OCc3ccccc3)cc2)c1CNc1ccccc1 | -0.4 | 0.5 | -5.6 | 39.2* | -2.0 | 0.6
SMILES | PP1 inh | PP5 primary | PREPL inh | NadD block | Rpn11 inh | NadD inh conf
O=C(c1ccc(OCCN2CCCCC2)cc1)c1c(-c2ccc(O)cc2)sc2cc(O)ccc12 | 16.3*! | 3.2 | 26.7 | 33.0* | 6.5 | -2.6
CCCCn1c(CN2CCN(c3cccc(Cl)c3)CC2)nc2c1c(=O)[nH]c(=O)n2C | -2.1 | 0.2 | 26.4 | 15.6 | -0.9 | x
COc1ccc(COc2cc(-c3cccc(OC)c3)nc3ccc(NC(=O)c4ccc(Cl)cc4)cc23)cc1 | -1.4 | 0.1 | -15.6 | 59.1* | -3.8 | 10.6
CCCCN1CC(=O)N2[C@H](c3ccc(Cl)cc3)[C@@H]3C(=O)N(CC)C(=O)[C@@H]3[C@]2(Cc2ccccc2)C1=O | 3.1 | -0.5 | 18.3 | -6.3 | -7.4 | x
NC(=O)[C@H]1CC2(CC(c3cccc(NC(=O)COc4ccc(Cl)cc4)c3)=NO2)CN1C(=O)c1ccccc1C(=O)c1ccccc1 (stereo partly drawn) | 13.3 | 3.3 | 25.8 | 31.4* | 5.5 | 39.8
CCCCCCOc1ccc(C(=O)O)cc1 | -5.4 | 1.9 | 2.3 | -0.1 | 6.7 | x
O=C(Nc1nnc(C2=COCCO2)o1)c1ccc(Cl)cc1 | 5.5 | 1.6 | -1.1 | 5.0 | -6.2 | x
Cc1cc(NC(=O)CSc2nc3c([nH]c4ccccc43)c(=O)n2-c2cccc(C(F)(F)F)c2)no1 | x | x | x | 44.5* | 0.7 | 4.9
COc1ccc(C2C(C(=O)c3ccc(C)o3)=C(O)C(=O)N2Cc2cccnc2)cc1 (stereo not drawn) | -0.8 | 1.3 | -1.2 | -4.3 | -2.0 | x
Cc1ccc(NC(=O)N(Cc2ccc3c(c2)OCO3)Cc2cc3cc4c(cc3[nH]c2=O)OCCO4)cc1 | 2.2 | -3.6 | 4.6 | 34.1* | -3.3 | 8.6
S=c1[nH]nc(-c2cc(-c3ccccc3)n[nH]2)n1/N=C/c1ccccc1 | -0.9 | -1.7 | -8.1 | 9.1 | -4.1 | x
COc1ccc(-c2nnc(SCC(=O)Nc3sc4c(c3C#N)CCCC4)n2-c2ccccc2)cc1 | -2.3 | 1.9 | 15.3 | 40.9* | 7.1 | 5.1
O=C(CCC(=O)NNC(=O)c1ccc(Cl)cc1Cl)NCc1ccccc1 | -1.9 | 1.7 | -2.8 | 5.7 | -7.5 | x
CCNc1ccc(Br)cc(C(=O)/C=C/c2ccccc2Cl)c1=O | 6.9 | -1.1 | 13.8 | 34.5* | 11.4 | 17.7
O=C(Nc1ccc(Oc2ccc(NC(=O)Nc3ccc([N+](=O)[O-])cc3)cc2)cc1)Nc1ccc([N+](=O)[O-])cc1 | -1.4 | 2.9 | 20.5 | 32.0* | -5.8 | -3.6
O=C(Nc1nnc(S(=O)(=O)N2CCCCCC2)s1)c1ccc(Cl)cc1 | 1.3 | 0.2 | 0.5 | 31.1* | -10.0 | 9.5
COc1ccccc1-n1c(SCc2cc(=O)oc3cc(O)ccc23)nc2ccccc2c1=O | 14.7 | 1.2 | 19.1 | 31.8* | 13.2 | 57.5*
CC(C)C[C@H](NC(=O)c1nc[nH]c1C(=O)N[C@@H](CC(C)C)C(=O)OCc1ccccc1)C(=O)OCc1ccccc1 | 9.6 | 3.9 | -6.5 | 13.4 | -4.8 | x
O=C(NCc1ccccc1)C1=C[C@@H](c2ccc(Br)cc2)C[C@@H](OCCCCO)O1 | 4.4 | 1.7 | 5.6 | -7.4 | 10.8 | x
COCCCNS(=O)(=O)c1cc2c3c(c1)C(C)C(=O)N3CCC2 (stereo not drawn) | -4.2 | 2.9 | 17.4 | 1.7 | -3.9 | x
Nc1c(C(=O)O)sc2nc(-c3ccccc3)cc(-c3ccc(F)cc3)c12 | 6.2 | 0.0 | 3.5 | 35.0* | x | 26.3
Cc1ccc(-c2cc3nc(NCCc4ccncc4)n(C)c(=O)c3s2)cc1 | x | x | x | 10.8 | 6.0 | x
O=C(O)c1cccc(-n2cccc2/C=C2/NC(=O)N(c3ccc(Cl)cc3)C2=O)c1 | x | x | x | 42.6* | x | 61.1*
Cc1ccc(C(c2nc3ccccc3[nH]2)n2c(-c3ccccc3)nc3ccccc32)cc1 (stereo not drawn) | x | x | x | 5.5 | 16.0 | x
